The whole screen tested about 2,300 compounds, of which about 20 (0.9%) were called active. The sample as a whole holds a higher share of actives than the screen did. Unmarked numbers belong to inactive results.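 Rule for the calls: active = mean percent activation across replicates above the counterscreen hit cutoff of 9.17%; inactive = the rest.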

For this assay, the target named is Glucose-dependent insulinotropic receptor (Homo sapiens) (UniProt Q8TDV5). The assay can be described thus: off-target GPR119 activation – cell-based, PathHunter beta-arrestin, luminescence, set 2, counter-screen for GPR151 activator project, confirmation (AID 1508607).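 Note: 0% = median of sample wells and 100% = wells given EA reagent.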 The following applies: GPR119 PathHunter beta-arrestin cells, 90 min, at 11.2 µM, hits give high values.
Glucose-dependent insulinotropic receptor (Homo sapiens), sequence (Q8TDV5 whole entry, looked up): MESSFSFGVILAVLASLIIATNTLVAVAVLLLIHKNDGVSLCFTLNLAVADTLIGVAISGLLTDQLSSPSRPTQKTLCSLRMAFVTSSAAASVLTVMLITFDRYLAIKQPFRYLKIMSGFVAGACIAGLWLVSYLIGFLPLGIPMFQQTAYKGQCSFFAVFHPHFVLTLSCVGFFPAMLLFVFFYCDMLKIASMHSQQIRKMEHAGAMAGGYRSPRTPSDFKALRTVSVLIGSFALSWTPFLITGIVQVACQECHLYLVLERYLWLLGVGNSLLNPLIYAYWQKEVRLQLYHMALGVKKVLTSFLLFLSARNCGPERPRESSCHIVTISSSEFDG
Take `CC1CC(C)(C)NC(=S)N1CC(=O)N1CCN(Cc2ccc3c(c2)OCO3)CC1` (stereo unspecified): the activation was -1.14%.
Regarding `Nc1ncc(Br)cc1S(=O)(=O)Nc1cc(F)ccc1F`, the activation was -0.83%.
Then `O=C(CNc1ccccc1)N/N=C/c1cccc(Oc2ccccc2)c1`, with -3.18%; and `COc1ccccc1C(=O)COC(=O)C1(C)CC1(Cl)Cl` (stereo unspecified), with 5.89%; and `Cc1ccc(-n2nc3c(c2NC(=O)C2(c4ccc(Cl)cc4)CCCC2)CSC3)cc1`, with 3.08%.
With `Cc1ccn2c(-c3csc(Nc4ccccc4)n3)c(C)nc2c1`, the activation is -1.87%.
To `COc1ccc(OC)c(-n2c(O)c(/C=C3\C=CC=N3)c(=O)[nH]c2=O)c1` belongs 1.81%.
Take `CCOc1ccc(/C=C2\SC(=S)N(CC(=O)Nc3ccc(O)cc3)C2=O)cc1`: the activation is -3.84%.
With `CCCCCCCCCCCCCC/C(C(=O)O)=C(\C)C(=O)O`, the activation is -2.17%.
To `O=C(CCCn1c(=O)[nH]c2ccccc2c1=O)NC1CCCC1` belongs -1.75%; to `CCNC(=O)C(=O)Nc1ccc(OC)cc1`, -1.66%.
Then `CCOC(=O)CCCN(Cc1ccc(F)cc1)S(=O)(=O)c1ccc(F)c(C)c1`, with 0.45%; and `OC(COc1ccc(CNCCc2cscn2)cc1)CN1CCc2ccccc2C1` (stereo unspecified), with 3.64%.
In the case of `COc1ccc(NC(=O)N2CCC(CN3CCc4ccccc4C3)CC2)cc1`, the activation is -2.3%.
For the molecule `COC(=O)C1=C(N)Oc2c(oc(CO)cc2=O)C1c1c(Cl)cccc1Cl` (stereo unspecified), the activation was 0.48%.
On to `O=C(O/C(=C/c1nc2ccccc2n1Cc1cccc2ccccc12)c1ccc(Cl)cc1)c1ccc(Cl)cc1`, for which the activation is -1.84%.
On to `CCCCOc1ccc(C(=O)Nc2c3c(nn2-c2cccc(Cl)c2)CSC3)cc1`, for which the activation is 5.97%.
For the molecule `COc1ccc(CCNc2ccnc(Nc3ccc(-n4ccnc4)cc3)n2)cc1`, the activation is 12.4% (active).
Take `CCc1nnc2c3c4c(sc3nc(CC)n12)CCCC4`: the activation is -1.48%.
To `c1ccc(N2CCOCC2)c(Nc2nc3ccccc3n3cnnc23)c1` belongs 0.28%.
In the case of `O=C(Nc1cc(Cl)ccc1Cl)c1ccccc1O`, the activation is -0.02%.
As to `N#CC1=C2SCN(Cc3ccccc3)CN2C(=O)CC1c1cccc(F)c1` (stereo unspecified), the activation was -1.21%.
Then `O=C(CCc1nnc2n(Cc3ccccc3)c(=O)c3ccccc3n12)NCCN1CCCC1`, with -0.83%; and `CC1Oc2cccnc2N(Cc2cccc(C#N)c2)C1=O` (stereo unspecified), with 0.9%.
`CC(=O)c1ccc(NCN2C(=O)C3CC=C(Cl)CC3C2=O)cc1` (stereo unspecified): the activation is 2.21%.
As for `CSc1nc2sccn2c(=O)c1C(=O)NCc1ccccc1Oc1ccccc1`, the activation was -1.15%.
For the molecule `O=C(Nc1ccccc1C(F)(F)F)c1cnn2c(C(F)(F)F)cc(-c3ccco3)nc12`, the activation is -0.72%.
For `CC(C)CC(NC(=O)C(C)NC(=O)CNC(=O)C(NC=O)C(C)C)C(=O)NC(C)C(=O)NC(C(=O)NC(C(=O)NC(C(=O)NC(Cc1c[nH]c2ccccc12)C(=O)NC(CC(C)C)C(=O)NC(Cc1c[nH]c2ccccc12)C(=O)NC(CC(C)C)C(=O)NC(Cc1c[nH]c2ccccc12)C(=O)NC(CC(C)C)C(=O)NC(Cc1c[nH]c2ccccc12)C(=O)NCCO)C(C)C)C(C)C)C(C)C` (stereo unspecified), the activation is 39.2% (active).
With `O=C(COc1ccc(Cl)cc1Cl)Nc1c2c(nn1-c1ccc(F)cc1)CSC2`, the activation is 3.41%.
Turning to `CCC(=O)Nc1ccc(NC(=O)CSc2nc3c(c(=O)n(C)c(=O)n3C)n2C)cc1`, the activation was -0.37%.
Take `COC(=O)CN1C(=O)S/C(=C/c2ccco2)C1=O`: the activation was 3.06%.
For `COc1ccc(-c2nc(-c3ccc(NC(=O)c4ccc(Br)o4)cc3)no2)cc1OC`, the activation is 14.8% (active).
Then `COc1cc2[nH]c(=O)n(CCC(=O)N3CCC(N4CCCCC4)CC3)c(=O)c2cc1OC`, with -2.11%; and `COc1cc(S(=O)(=O)N2CCN(c3ccc(C)c(C)c3)CC2)ccc1F`, with 1.41%.
Regarding `CC(C)c1onc(C(=O)NC2CCCCC2)c1[N+](=O)[O-]`, the activation was -2.5%.
As to `CCOC(=O)c1cc(-c2ccccc2)sc1NC(=O)c1ccc(OC)c(OC)c1`, the activation is -1.86%.
Regarding `Cc1ccc(OC(C)c2nc(-c3ccc(OCC(N)=O)cc3)no2)cc1C` (stereo unspecified), the activation is 8.62%.
For `COc1ccc(-c2cc(-c3ccccc3)c(C#N)c(SC3CCCCC3O)n2)cc1` (stereo unspecified), the activation is 4.49%.
`Clc1nc(NCc2ccccc2)c2ncn(-c3ccccc3)c2n1`: the activation is -3.84%.
As to `CCC1CN(CCNC(=O)c2ccc(C(C)=O)s2)Cc2cc(OC)ccc2O1` (stereo unspecified), the activation is 2.67%.
On to `CC(=O)Cc1nsc(Nc2cccc(Cl)c2C)n1`, for which the activation was 6.59%.
Consider `Cc1ccc(/C=N/NC(=O)c2ccc(O)cc2O)cc1`, for which the activation was -2.17%.
In the case of `COc1ccc(NS(=O)(=O)c2ccc(NC(=S)NC(C)=O)cc2)cc1`, the activation is 3.81%.
`Cc1c(Cl)cccc1NS(=O)(=O)c1c(C(C)C)cc(C(C)C)cc1C(C)C`: the activation was 9.78% (active).
As to `COc1ccc(C2C(C(=O)OCCc3ccccc3)=C(C)NC3=C2C(=O)CCC3)cc1O` (stereo unspecified), the activation was 3.23%.
With `Cc1ccc(S(=O)(=O)N2CCN3C(=O)[C@H](Cc4ccc(Cl)cc4)NC(=O)[C@H]3C2)cc1`, the activation was 1.14%.
Turning to `CC(C)(C)NC(=S)Nc1cccc(F)c1`, the activation was 6.02%.
Turning to `CCC(CC)C(=O)Nc1nnc(SCC(=O)Nc2cc(C(F)(F)F)ccc2Cl)s1`, the activation was 1.93%.
Then `N#C/C(=C/c1cc(Cl)ccc1Cl)c1nc2ccccc2c(=O)[nH]1`, with -3.12%; and `CN(C)c1ccc(/C=C(\C#N)C(N)=C(C#N)C#N)cc1`, with 4.1%.
In the case of `Cn1c(SCc2ccc(F)cc2)nc2ccc(C(=O)N3CCC(C(N)=O)CC3)cc21`, the activation was 0.07%.
As to `COCC1CCN(c2nc3nonc3nc2NC2CCCC2)CC1`, the activation is 2.9%.
With `Cc1cc(OCC(=O)Nc2sc(C)c(C)c2C(N)=O)ccc1Br`, the activation was 3.41%.
For the molecule `O=C(O)c1c(CNC2CCCc3ccccc32)c2ccccc2n1Cc1ccccc1` (stereo unspecified), the activation was -2.12%.
Then `CC[C@@H](C(=O)C(C)[C@@H](O)[C@H](C)CCc1ccc(C)c(O)c1C(=O)O)C1OC(CC)(C2CC[C@](O)(CC)[C@H](C)O2)C[C@@H]1C` (stereo partly specified), with 29.8% (active); and `Cc1nccc2[nH]c(=O)c(C(=O)NC3CCN(Cc4ccccc4)CC3)cc12`, with 0.02%; and `CC(C)OCCCNC(=O)CN(c1ccc(OCc2ccccc2)cc1)S(C)(=O)=O`, with -1.63%.
To `CCC(C)NC(=O)c1cc2c(=O)oc3ccccc3c2s1` (stereo unspecified) belongs 4.04%.
`O=C(CC(c1ccccc1)c1ccccc1)N1CCN(c2cccc(Cl)c2)CC1`: the activation is -2.36%.
In the case of `CCn1c(=O)c2cc(C(=O)Nc3ccsc3C(=O)OC)sc2c2ccccc21`, the activation is -1.75%.
Regarding `COc1cccc(C(=O)Nc2ccc(-n3nncc3-c3ccc(OC)c(OC)c3)cc2)c1`, the activation was 5.22%.
Take `COc1cc(/C=C2/C(=N)N3OC(C)=CC3=NC2=O)ccc1OCCOc1ccc(C)cc1`: the activation is 2.89%.
Turning to `O=S(=O)(/C=C/c1ccccc1)N1c2ccccc2C=CC1c1c[nH]c2ccccc12` (stereo unspecified), the activation is -5.1%.
On to `C=CCN1C(=O)/C(=C2\SC(N3CCCCC3)=NC2=O)c2cc(Br)ccc21`, for which the activation is 2.45%.
Turning to `O=C1CCCN1CCCNc1nc(-c2cccc(Cl)c2)c2c(n1)-c1ccccc1OC2`, the activation is -1.27%.
To `CCOc1ccc(S(=O)(=O)N(CC(=O)NCCSc2ccccc2)c2ccccc2)cc1` belongs -2.47%; to `COc1cc(Nc2ccnc(Nc3ccc(N4CCOCC4)cc3)n2)cc(OC)c1OC`, 7.31%; to `O=C(CN1C(=O)C(c2ccccc2)=NC12CCCC2)Nc1ccccc1`, -0.92%.
As to `Cc1nc2n(n1)C(c1ccc(Cl)cc1)C=C(c1ccc(Cl)cc1)N2` (stereo unspecified), the activation is -0.05%.
Then `O=C(/C=C/c1ccccn1)NCCN1Cc2ccccc2OC(c2ccccc2)C1` (stereo unspecified), with 1.44%; and `CCN(CC)c1ccc2cc(-c3nnc(NCc4ccc(F)cc4)s3)c(=O)oc2c1`, with 0.77%.
Then `Cc1cc2oc3c(c(=O)c2cc1C)C(c1ccc(O)cc1)N(CCCN1CCOCC1)C3=O` (stereo unspecified), with 2.08%.
Turning to `O=C(CSc1ccc2nnc(-c3ccncc3)n2n1)Nc1ccc(C(F)(F)F)cc1`, the activation was -0.42%.
On to `COc1cc(/C=C/C(=O)c2ccc(F)cc2)cc(OC)c1OC`, for which the activation is 0.62%.
With `C=CCN1/C(=C\C=C2\C=Nc3ccc(Br)cc32)C=Cc2ccc(C)cc21`, the activation was 20.7% (active).
To `Cc1ccc2c(c1)c(=O)c1ccccc1n2CC(=O)Nc1cccc(Cl)c1C` belongs -2.08%; to `Fc1ccc(-c2cnc3ccc(NCCCN4CCOCC4)nn23)cc1Cl`, 2.09%.
With `CCC(Sc1nc(NC2CCCCC2)c2ccccc2n1)C(=O)Nc1ccc2c(c1)OCO2` (stereo unspecified), the activation was 0.68%.
Then `Cc1c(NC(=O)c2cc(F)cc(F)c2)c(=O)n(-c2ccccc2)n1C`, with -3.89%.
`C(=N\Nc1nnnn1-c1cccc2ccccc12)/c1ccc2c(c1)OCO2`: the activation was 3.7%.
In the case of `COc1ccc(C(=O)N/N=C/c2ccc(O)cc2O)cc1OC`, the activation was 1.94%.
For the molecule `CCOC(=O)c1cnc2c(OC)cccc2c1N1CCN(CC)CC1`, the activation was -1.9%.
Then `COC(=O)c1cn(-c2ccccc2)nc1-c1ccc(F)cc1`, with 0.06%; and `C=CCOc1ccc(/C=C2\NC(=S)N(c3ccc(OC)cc3)C2=O)cc1`, with 1.06%.
As to `CC1CCC(=NNC(=O)c2ccccc2O)CC1` (stereo unspecified), the activation is -3.51%.
As to `CCC(C(=O)N1CCOCC1)n1c2ccccc2c2cn[nH]c(=O)c21` (stereo unspecified), the activation is -3.25%.
Consider `CCOc1cc(/C=C2/C(=N)N3OC(C)=CC3=NC2=O)ccc1OCc1ccc2c(c1)OCO2`, for which the activation was 2.7%.
For the molecule `COc1ccc(-c2noc(CC(=O)NCCN3CCOCC3)n2)cc1`, the activation is 0.07%.
Consider `COCCNC(=O)c1cccc(OC2CCN(Cc3cc4ccccc4o3)CC2)c1`, for which the activation was 0.69%.
On to `CCC(C)OC(=O)C1=C(C)NC(=O)NC1c1cc(Br)ccc1OC` (stereo unspecified), for which the activation is 1.91%.
For the molecule `Cc1ccc(S(=O)(=O)N2CCCC2CNC(=O)C(=O)NC2CCCC2)cc1` (stereo unspecified), the activation was -1.44%.

Source of the values: PubChem BioAssay AID1508607 (The Scripps Research Institute Molecular Screening Center, 2020).
